In patent US20210230599, “STEM-LOOP COMPOSITIONS AND METHODS FOR INHIBITING INTERLEUKIN-8” (VITRISA THERAPEUTICS, INC., published 2021) one finds binding signal data, which are given here for 1 sequence.

This experiment concerns the target Interleukin-8 (IL8, CXCL8), C-terminal His-tagged (Homo sapiens, UniProt P10145 SEQ:1-72). Kind of experiment: competition; competition TR-FRET; G18A. Particulars: tags: C-terminal 6xHis (Sino Biological); ssRNA; 2'-F G, 2'-OMe A/C/U, 5' C6NH2, 3' idT. The method, then:
To better understand the sequence requirements and to confirm the stem structures of members of the Aptamer 3 family as determined from sequence covariation analysis from both the primary and secondary (degenerate) selections, a series of variants which included mutations and deletions to the predicted stems were synthesized and screened (Table 24). Activity of each of these variants were tested using a time resolved competition TR-FRET assay in which the labeled parent Aptamer 3 was competed with increasing concentrations of unlabeled variants for binding to IL8 (FIG. 14). Briefly, 2-fold dilutions of thermally equilibrated aptamers were made in TR-FRET Buffer (50 mM MOPS, pH 7.4, 125 mM NaCl, 5 mM KCl, 50 μM CHAPS, 0.1 mg/mL BSA, 1 mM CaCl₂, and 1 mM MgCl₂). 5 μL of aptamer or control solution was added to 5 μl mix of 10 nM C-terminal His-tagged-IL8, 60 nM ALEXA FLUOR® 647-labeled Aptamer, and 5 nM anti-His-Eu (Perkin Elmer) in a black wall low volume 384 well plate (Greiner). For control, 5 μl of 1000-fold excess of unlabeled parent aptamer or 5 μl TR-FRET buffer alone was added to the mix of ALEXA FLUOR® 647-labeled aptamer, His-IL8, and anti-His-Eu. The plate was covered with a plate seal and subsequently incubated in the dark for 1 hour at room temperature. The plate was read on a Biotek CYTATION™ 5 plate reader. […]
For UGAUGACGGUAGAUUACAGGUAGAGUGACCGCAUCU, the binding signal is around 5 fold worse than Aptamer 3.
